Compound activity: PubChem BioAssay, several laboratories
Sampled rows, rich in hits. Any-hit rate of the full collection: about 3.1%.
ATG4B inh = ATG4B protease inhibitors, primary screen, biochemical, fluorescence, uHTS. 340,000 compounds, 0.51% hits. ATG4B cleavage of LC3-PLA2, NBD-HPC fluorescence, 1 h. inhibition, % at 8.33 µM; in the data active means inhibition above about 40%
NadD inh = inhibitors of S. aureus NadD, primary screen, biochemical, colorimetric, uHTS; inhibition, % at 20 µM; purified NadD enzyme, colorimetric absorbance read-out; 360,000 compounds, 0.78% hits; Nicotinate-nucleotide adenylyltransferase NadD (Staphylococcus aureus N315); in the data active means inhibition above about 26%
SUMO Mot1 rescue = yeast Mot1-301 growth rescue at high temperature, primary screen, SUMOylation pathway inhibitor project, S. cerevisiae, ATP luminescence, 38.5C; S. cerevisiae Mot1-301 growth rescue; percent above DMSO median, 100 means doubled; growth rescue, % at 18.8 µM; 320,000 compounds, 1% hits; AID 2716, 2010;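 active means every valid replicate shows activation above 250% relative to neutral control wells; inactive means the rest, any valid replicate at or below 250%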;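 further: OY570 slx delta 5 strain wells were the positive control but not used for scaling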
Calb FLC = C. albicans growth inhibition with fluconazole, primary screen, CaCi-2 strain, Alamar Blue fluorescence. C. albicans CaCi-2 (fluconazole-resistant clinical isolate) + fluconazole, 48 h. growth inhibition, % (no concentration beside the values). 300,000 compounds, 0.57% hits;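 active means growth inhibition above about 58% in most replicates, limit read from the data, passing the limit was not always enough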;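 further: all wells also contain fluconazole at 8 µg/ml as a sub-toxic cotreatment; 0% = median of DMSO wells and 100% = median of geldanamycin control wells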
FAS TE block = FAS thioesterase domain inhibitors, primary screen, biochemical, fluorescence intensity, uHTS. recombinant FAS-TE, OMFH fluorogenic substrate, fluorescence endpoint. inhibition, % at 15 µM. 360,000 compounds, 0.67% hits. AID 602261, 2012;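 active means compounds whose normalised, plate-corrected inhibition of enzyme fluorescence in the single-dose primary screen is 50% or more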;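 further: 0% = DMSO with enzyme and 100% = substrate without enzyme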
Target sequence (P49327 whole entry, looked up, the tested form may be a part): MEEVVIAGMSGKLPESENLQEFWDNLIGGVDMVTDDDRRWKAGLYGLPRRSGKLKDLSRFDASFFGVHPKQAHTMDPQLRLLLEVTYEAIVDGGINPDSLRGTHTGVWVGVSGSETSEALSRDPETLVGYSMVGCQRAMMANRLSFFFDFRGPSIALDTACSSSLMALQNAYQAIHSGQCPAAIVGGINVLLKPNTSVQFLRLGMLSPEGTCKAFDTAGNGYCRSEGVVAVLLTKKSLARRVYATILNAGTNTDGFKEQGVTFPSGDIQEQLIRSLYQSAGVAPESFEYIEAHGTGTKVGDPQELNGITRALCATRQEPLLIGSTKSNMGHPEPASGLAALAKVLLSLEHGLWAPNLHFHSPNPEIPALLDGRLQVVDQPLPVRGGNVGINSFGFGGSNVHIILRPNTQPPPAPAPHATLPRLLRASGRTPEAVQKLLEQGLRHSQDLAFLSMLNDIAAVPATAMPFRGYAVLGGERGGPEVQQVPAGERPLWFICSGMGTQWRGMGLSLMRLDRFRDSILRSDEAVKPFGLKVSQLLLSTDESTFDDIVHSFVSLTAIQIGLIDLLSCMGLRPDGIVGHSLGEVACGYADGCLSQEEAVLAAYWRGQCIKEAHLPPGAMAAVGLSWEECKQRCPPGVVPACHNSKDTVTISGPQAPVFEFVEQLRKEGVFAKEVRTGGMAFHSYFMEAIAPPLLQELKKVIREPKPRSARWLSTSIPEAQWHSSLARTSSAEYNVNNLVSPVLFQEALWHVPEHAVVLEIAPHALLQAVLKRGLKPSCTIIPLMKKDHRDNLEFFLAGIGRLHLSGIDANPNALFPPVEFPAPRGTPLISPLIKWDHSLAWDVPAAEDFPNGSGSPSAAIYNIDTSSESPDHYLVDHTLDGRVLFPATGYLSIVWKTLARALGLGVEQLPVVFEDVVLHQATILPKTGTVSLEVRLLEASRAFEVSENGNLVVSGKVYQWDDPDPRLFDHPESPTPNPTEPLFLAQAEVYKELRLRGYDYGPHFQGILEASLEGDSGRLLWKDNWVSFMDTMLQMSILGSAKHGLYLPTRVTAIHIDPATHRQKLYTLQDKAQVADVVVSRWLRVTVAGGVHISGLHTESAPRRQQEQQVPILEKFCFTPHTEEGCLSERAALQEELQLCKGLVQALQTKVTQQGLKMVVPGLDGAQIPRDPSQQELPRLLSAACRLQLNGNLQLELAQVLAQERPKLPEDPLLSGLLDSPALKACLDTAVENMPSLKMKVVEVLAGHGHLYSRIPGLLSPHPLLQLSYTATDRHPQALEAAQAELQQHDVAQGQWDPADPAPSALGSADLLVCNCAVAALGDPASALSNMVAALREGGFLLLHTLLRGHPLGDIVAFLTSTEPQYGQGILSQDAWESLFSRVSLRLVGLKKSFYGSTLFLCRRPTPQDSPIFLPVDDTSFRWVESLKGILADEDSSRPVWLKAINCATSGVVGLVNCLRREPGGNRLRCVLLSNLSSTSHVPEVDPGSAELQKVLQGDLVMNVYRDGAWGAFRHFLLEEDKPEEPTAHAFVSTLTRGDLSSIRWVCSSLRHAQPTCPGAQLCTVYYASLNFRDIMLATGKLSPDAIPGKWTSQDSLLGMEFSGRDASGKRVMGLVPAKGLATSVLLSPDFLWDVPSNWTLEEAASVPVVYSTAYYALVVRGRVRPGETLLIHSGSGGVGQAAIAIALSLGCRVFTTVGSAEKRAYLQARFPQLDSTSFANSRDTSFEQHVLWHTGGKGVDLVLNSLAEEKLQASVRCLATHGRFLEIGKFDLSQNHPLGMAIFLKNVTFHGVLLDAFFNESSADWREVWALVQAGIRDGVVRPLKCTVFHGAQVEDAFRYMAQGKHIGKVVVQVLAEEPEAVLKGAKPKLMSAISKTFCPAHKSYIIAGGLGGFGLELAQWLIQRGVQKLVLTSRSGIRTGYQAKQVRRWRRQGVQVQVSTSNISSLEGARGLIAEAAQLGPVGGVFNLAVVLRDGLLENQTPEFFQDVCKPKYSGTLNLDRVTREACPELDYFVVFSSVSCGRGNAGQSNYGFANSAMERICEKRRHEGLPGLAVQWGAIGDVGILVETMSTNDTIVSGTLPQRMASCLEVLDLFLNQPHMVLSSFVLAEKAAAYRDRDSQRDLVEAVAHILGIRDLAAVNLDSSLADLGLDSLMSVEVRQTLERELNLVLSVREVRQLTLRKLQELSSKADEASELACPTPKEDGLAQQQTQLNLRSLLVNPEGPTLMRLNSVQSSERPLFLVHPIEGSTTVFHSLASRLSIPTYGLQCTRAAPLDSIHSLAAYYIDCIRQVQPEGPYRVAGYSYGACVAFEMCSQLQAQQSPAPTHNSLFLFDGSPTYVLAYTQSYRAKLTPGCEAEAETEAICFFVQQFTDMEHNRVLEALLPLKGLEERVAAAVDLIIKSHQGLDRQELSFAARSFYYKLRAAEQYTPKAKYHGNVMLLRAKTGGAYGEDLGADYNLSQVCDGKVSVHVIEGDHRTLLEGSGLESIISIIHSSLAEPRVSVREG
FAS-TE inh conf = FAS thioesterase domain inhibitors, confirmation, biochemical, fluorescence intensity, single concentration; shares compounds with FAS TE block; recombinant FAS-TE, OMFH fluorogenic substrate; inhibition, % at 15 µM; 2,300 compounds, 45% hits;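 active means compounds inhibiting the enzyme by at least 50% at 15 µM in any one of the replicates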;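 further: 0% = enzyme with DMSO only and 100% = wells lacking enzyme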
The depositor's hits bear a star; ? = inconclusive; . = no result given.

SMILES	ATG4B inh	NadD inh	SUMO Mot1 rescue	Calb FLC	FAS TE block	FAS-TE inh conf
CN(CC(=O)Nc1ccc(S(=O)(=O)N(C)C)cc1)Cc1ccc(C(F)(F)F)cc1	-9	-5	8	-14	53*	40
Fc1ccc(CNC(=S)Nc2ccccc2Cl)cc1	10	-6	-13	-1	-5	.
O=C(COC(=O)c1cc([N+](=O)[O-])ccc1N1CCOCC1)NCc1ccc(F)cc1	-2	-5	6	2	88*	81*
Cc1ccc(NC(=O)CN(C)C(=O)c2ccc(Cl)c([N+](=O)[O-])c2)cc1	-10	-2	-4	?	60*	68*
CC1=C(C(=O)Nc2nc3ccccc3s2)C(c2ccco2)C(C#N)=C(SCC(=O)NC2CCCCC2)N1 (stereo not given)	12	26	-7	3	77*	-3
CCOC(=O)[C@@H]1[C@H]2COc3ccc(Br)cc3[C@@H]2N2C(=O)N(c3ccc(C(F)(F)F)cc3)C(=O)[C@]12C	3	8	-2	22	58*	23
COC(=O)/C(C#N)=C/c1ccc(-c2ccc(S(N)(=O)=O)cc2)o1	-16	-4	3	-5	-4	.
CCOc1ccc(S(=O)(=O)N(C(=O)c2ccco2)c2cc3sc(=O)oc3c3ccccc23)cc1	-5	15	-9	17	51*	32
CCCN(C)C1CN(Cc2cn(Cc3ccccc3)nn2)S(=O)(=O)C1 (stereo not given)	.	3	.	.	-15	.
N#Cc1ccc(S(=O)(=O)N2CCC(C(=O)N3CCN(Cc4ccc5c(c4)OCO5)CC3)CC2)cc1	0	-3	15	.	8	.
C/C(=N\Nc1nc(Cl)c(Cl)cc1Cl)c1ccc(S(=O)(=O)NCc2ccco2)cc1	-2	0	6	3	52*	41
CCOC(=O)c1c(NC(=O)c2ccc(N3C(=O)[C@@H]4[C@H](C3=O)[C@H]3C=C[C@@H]4C3)cc2)sc2c1CCCC2	-9	8	-17	22	62*	9
CC(C)(C)OC(=O)N1CCC(c2cc(=O)n3[nH]cc(C(=O)NC4CCCC4)c3n2)CC1	-4	23	-4	0	7	.
CCOC(=O)Cc1csc(NC(=O)c2csc(C)c2)n1	-8	-3	0	-12	-5	.
CC(C)C(=O)n1nc(-c2cccnc2)nc1NCc1cccs1	0	-1	-8	28	4	.
Cc1nc2ccc(S(=O)(=O)NCC(=O)Nc3cccc(F)c3)cc2s1	-13	-6	12	0	-3	.
COc1ccc(C(=O)Nc2ccccc2N2CCCC2)cc1S(=O)(=O)N1CCOCC1	-8	-2	114	5	0	.
O=c1oc2cc(O)c(Cl)cc2c2ccccc12	-6	-2	54	0	-9	.
C#CCN(C[C@H]1[C@H](OC(=O)NCc2ccc(OC)c(OC)c2)[C@H](OC(=O)NCc2ccc(OC)c(OC)c2)C[C@H]2C(=O)N(c3ccccc3)C(=O)[C@@H]12)S(=O)(=O)c1ccc(C)cc1	.	-3	.	.	71*	25
O=C(/C=C/c1cccc([N+](=O)[O-])c1)N1CCN(c2ccc(F)cc2)CC1	4	-8	-1	3	80*	81*
O=C(O)CCCNc1c(C(=O)Nc2ccc(Cl)cc2)cc([N+](=O)[O-])cc1[N+](=O)[O-]	-9	0	-11	-1	74*	81*
Cc1ccc(Cl)cc1N1CCN(C(=O)c2cn(C)c(=O)c3c2c2ccccc2n3C)CC1	11	-5	27	-11	26	.
O=C1NC[C@@H](CCCCN2CCN(CCC3CCCCC3)C(=O)C2=O)N(CCC2CCCCC2)C1=O	.	16	.	.	13	.
COc1ccc(N=C2NC(=O)/C(=C/C=C/c3ccccc3)S2)cc1	-9	27	20	-4	-1	.
CC(C)CSc1ncc(-c2cccc(C(F)(F)F)c2)cn1	-5	14	173	-16	51*	49*
